Screens (PubChem BioAssay)
PD-1 reversal: activators reversing PD-1 mediated T-cell inhibition; primary human CD4 T cells, PD-L1 beads, CellTiter-Glo 96 h; activation, % (concentration not given with the values); 29,000 tested, under 10 active; call rule not given here;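 further: 0% = median vehicle wells and 100% = positive control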
YB-1 expr inh: YB-1 expression inhibition. U2OS, qRT-PCR YB-1 vs CDIP delta delta Cp, 16 h; hits give high values; zero = DMSO, each unit about twofold. delta delta Cp (YB-1 minus CDIP) (concentration not given with the values). hit rate 0.37% among 30,000. AID 434959;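 active means delta delta Cp rounded down to an integer at or above 3, about 3 SD of DMSO wells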;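 further: higher means less YB-1 transcript or more CDIP transcript relative to DMSO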
ROS inducer: raises reactive oxygen species in U2OS cancer cells; U2OS ROS induction, H2DCF-DA fluorescence; ROS induction (% of piperlongumine), % at 10 µM; hit rate 2% among 46,000; AID 624156; in the data active means ROS induction above about 79%, passing the limit was not always enough;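 further: 0% = DMSO vehicle median and 100% = reference compound median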
Numbers without * were called inactive; . = not tested or not shown. An excerpt weighted towards active compounds, which were near 2.1% of everything screened.

SMILES	PD-1 reversal	YB-1 expr inh	ROS inducer
COc1ccc(NC(=O)c2ccccc2NC(=O)COc2ccc([N+](=O)[O-])cc2)cc1	4	.	-15
CCOC(=O)CSc1sc(C(=O)OCC)c2c1S(=O)(=O)N(C)c1ccccc1-2	0	-0.41	112*
C[C@@H]1O[C@@H](O[C@H]2[C@H](O[C@H]3CC[C@@]4(C)C(CC[C@]5(C)C4CC=C4C6CC(C)(C)CC[C@]6(C(=O)O[C@@H]6O[C@H](CO[C@@H]7O[C@H](CO)[C@@H](O[C@@H]8O[C@@H](C)[C@H](O)[C@@H](O)[C@H]8O)[C@H](O)[C@H]7O)[C@@H](O)[C@H](O)[C@H]6O)CC[C@]45C)[C@]3(C)CO)OC[C@H](O)[C@@H]2O)[C@H](O)[C@H](O)[C@H]1O (some centres undefined)	.	-0.12	-12
Cc1noc(C)c1C(=O)n1cc2c(n1)-c1cc(F)ccc1SC2	.	.	-17
C[C@@H]1CN([C@@H](C)CO)C(=O)c2cccc(NC(=O)C3CC3)c2O[C@@H]1CN(C)Cc1ccc(Oc2ccccc2)cc1	2	0.53	11
C[C@H]1CN([C@@H](C)CO)C(=O)Cc2cc(NC(=O)Nc3ccc(F)cc3)ccc2O[C@@H]1CN(C)Cc1ccc(C(=O)Nc2ccccc2N)cc1	-1	0.2	25
COc1ccc(-c2c(C#N)c(SCC(=O)c3ccccc3)nc3c2C(=O)CC(C)(C)C3)cc1	.	.	138*
COc1cc2c(cc1OC)CN(C(=O)[C@H]1[C@@H]3C(=O)O[C@@H](c4ccccc4)[C@@H](c4ccccc4)N3[C@@H](c3ccccc3OCCO)[C@]13C(=O)Nc1ccc(C#CC4(O)CCCCCC4)cc13)CC2	.	0.055	96*
COc1ccc(OC)c(NC(=O)c2ccc(CSc3nnnn3C)cc2)c1	1	.	-3
COc1ccc(CN(C)C[C@H]2Oc3ccc(NC(=O)Cc4cn(C)c5ccccc45)cc3C(=O)N([C@H](C)CO)C[C@@H]2C)cc1	.	-0.48	185*
CC(C)(CSc1nnc(Nc2ccccc2)s1)NS(=O)(=O)c1ccc(Cl)cc1	0	.	-14
C=CCNC(=O)[C@@H]1[C@H]2C(=O)O[C@H](c3ccccc3)[C@H](c3ccccc3)N2[C@H](c2ccccc2OCCO)[C@@]12C(=O)N(C(=O)OCCOC)c1ccc(C#Cc3ccc(OC)cc3)cc12	.	-0.34	34
Cc1ccc(N(CC(N)=O)S(=O)(=O)c2ccc(F)cc2)cc1	1	.	-2
C[C@H]1CN([C@@H](C)CO)C(=O)Cc2cc(NC(=O)c3ccncc3)ccc2O[C@@H]1CN(C)S(=O)(=O)c1ccc(Cl)cc1	.	0.15	24
C[C@@H]1CN([C@@H](C)CO)C(=O)c2cc(NC(=O)Cc3cn(C)c4ccccc34)ccc2O[C@H]1CN(C)Cc1ccc(Cl)c(Cl)c1	-2	0.087	35
C[C@@H]1CN([C@@H](C)CO)C(=O)c2cccc(NC(=O)Nc3ccc4c(c3)OCO4)c2O[C@H]1CN(C)Cc1ccc(C(F)(F)F)cc1	-6	0.18	88*
C[C@H](CO)N1C[C@H](C)[C@H](CN(C)S(=O)(=O)c2cccs2)Oc2ncc(/C=C/c3ccccc3)cc2C1=O	.	-13	32
C[C@H]1CN([C@@H](C)CO)C(=O)Cc2cc(NC(=O)Cc3ccccc3)ccc2O[C@H]1CN(C)Cc1ccc(Oc2ccccc2)cc1	-2	-0.034	64
C=CCN1C(=O)[C@@]2(O[C@@H](CCn3cc(CCO)nn3)[C@H]([Si](C)(C)c3ccc(OC)cc3)[C@H]2C)c2ccccc21	.	0.099	27
CC(=O)Oc1ccc(-c2coc3cc(OC(C)=O)cc(OC(C)=O)c3c2=O)cc1	0	0.38	26
COCCOC(=O)N1C(=O)[C@@]2(c3cc(C#Cc4ccc(OC)cc4)ccc31)[C@H](C(=O)NC[C@H](O)c1ccccc1)[C@H]1C(=O)O[C@H](c3ccccc3)[C@H](c3ccccc3)N1[C@@H]2c1ccc(OCCO)cc1	.	0.24	13
C[C@H]1CN([C@@H](C)CO)C(=O)c2cc(NS(=O)(=O)c3ccc(Cl)cc3)ccc2O[C@@H]1CN(C)S(=O)(=O)c1ccc(Cl)cc1	.	-0.35	26
Cc1ccc(S(=O)(=O)Nc2cccc3c2O[C@@H](CN(C)Cc2ccc(Oc4ccccc4)cc2)[C@@H](C)CN([C@H](C)CO)C3=O)cc1	-2	0.2	54
O=C(N/N=C/c1cccc(Oc2ccccc2)c1)c1ccccn1	.	-0.33	17
CC(C)C(C(=O)Nc1ccc(S(=O)(=O)Nc2ncccn2)cc1)N1C(=O)c2ccccc2C1=O (centres undefined)	.	.	-12
SMILES	PD-1 reversal	YB-1 expr inh	ROS inducer
N=c1c(S(=O)(=O)c2ccccc2)cc2c(=O)n3ccccc3nc2n1C1CCCC1	.	.	83*
CC(C)c1ccc(S(=O)(=O)N2CCOCC2)cc1	.	.	-1
CC(C)C1NC(=O)N(c2ccccc2)C1=O (centres undefined)	.	.	-10
C[C@H](CO)N1C[C@H](C)[C@@H](CN(C)Cc2ccc(Oc3ccccc3)cc2)Oc2ccc(NC(=O)Cc3cn(C)c4ccccc34)cc2C1=O	-4	0.26	113*
CCOC(=O)C1=CN(c2ccc(C)c(C)c2)C=C(C(=O)OCC)C1c1ccccc1F	.	.	96*
C[C@@H]1CN([C@@H](C)CO)C(=O)c2cccc(NS(=O)(=O)c3cn(C)cn3)c2O[C@H]1CN(C)Cc1ccc2c(c1)OCO2	1	-0.13	86*
COc1ccc(OC)c(C(=O)CSc2nnc(-c3ccncc3)n2-c2ccc(C)cc2)c1	-1	.	23
C=CCN1C(=O)[C@@]2(O[C@@H](CCn3cc(CCO)nn3)[C@H]([Si](C)(C)c3ccc(OC)cc3)[C@H]2C)c2cc(N3C(=O)c4cccc5cccc3c45)ccc21	.	-0.28	90*
O=c1sc2ccccc2n1Cc1nnc(SCc2ccccn2)n1-c1cccc(Cl)c1	.	.	7
COc1ccc([Si](C)(C)[C@H]2[C@H](CC(=O)N3Cc4ccccc4C[C@H]3CO)O[C@@]3(C(=O)N(C)c4c(Br)cc(C)cc43)[C@@H]2C)cc1	.	-0.042	19
O=C(Nc1cccc(Br)c1)C1C(c2ccccc2)=C1c1ccccc1	.	.	37
COc1cccc(C(=O)c2sc3nsc(SCc4ccccc4)c3c2N)c1	-8	0.29	335*
C[C@@H]1CN([C@@H](C)CO)C(=O)c2cccc(NC(=O)Nc3ccc4c(c3)OCO4)c2O[C@@H]1CN(C)Cc1ccc(C(=O)Nc2ccccc2N)cc1	-2	-0.34	9
COc1ccc2c(c1)OC/C(=C\c1ccc(OC)c(O)c1)C2=O	.	-0.055	70
CN(C(=O)C(Cl)Cl)c1ccc(OC(=O)c2ccco2)cc1	0	3.7*	-5
CSc1nc(N)n(-c2cc(Cl)cc(Cl)c2)n1	0	0.12	-8
CCn1c(SCc2nc3ccccc3c(=O)[nH]2)nc2ccccc2c1=O	-3	.	94*
C=CCN1C(=O)[C@]2(O[C@H](CCn3cc(CCO)nn3)[C@@H]([Si](C)(C)c3ccc(OC)cc3)[C@@H]2C)c2cc(N3C(=O)c4cccc5cccc3c45)ccc21	.	-0.17	97*
COc1cc2c(cc1OC)CN(C(=O)[C@@H]1[C@H]3C(=O)O[C@H](c4ccccc4)[C@H](c4ccccc4)N3[C@H](c3ccccc3OCCO)[C@@]13C(=O)Nc1ccc(C#CC4(O)CCCCCC4)cc13)CC2	.	0.21	88*
COC(=O)C1=CN(c2ccc(F)cc2)C=C(C(=O)OC)C1c1cccc(O)c1	.	.	44
O=c1ccnc(SCc2ccc(Cl)cc2)[nH]1	0	-0.29	49
Cn1cccc1Cc1nnc(SCC(=O)Nc2ccccc2C(F)(F)F)n1-c1ccc(F)cc1	.	.	-4
